# Assay results from publication PMC7862700, “An all-to-all approach to the identification of sequence-specific readers for epigenetic DNA modifications on cytosine”.
# Columns and labels:
# Experiment in all cases: DAPPL (digital affinity profiling via proximity ligation, sequencing); 10 mM Tris-HCl pH 7.5, 50 mM NaCl, 1 mM DTT, 4% glycerol, room temperature, 30 min; GST-TFs on glutathione beads, 16-mer random dsDNA library, 0.1% formaldehyde crosslink after washing; high values mean tight binding
# Conditions in all cases: protein: recombinant; tags: N-terminal GST; dsDNA, one strand shown
# [1] = target: T1, ELK1 (Homo sapiens, UniProt P19419 1-428)
# T1 sequence: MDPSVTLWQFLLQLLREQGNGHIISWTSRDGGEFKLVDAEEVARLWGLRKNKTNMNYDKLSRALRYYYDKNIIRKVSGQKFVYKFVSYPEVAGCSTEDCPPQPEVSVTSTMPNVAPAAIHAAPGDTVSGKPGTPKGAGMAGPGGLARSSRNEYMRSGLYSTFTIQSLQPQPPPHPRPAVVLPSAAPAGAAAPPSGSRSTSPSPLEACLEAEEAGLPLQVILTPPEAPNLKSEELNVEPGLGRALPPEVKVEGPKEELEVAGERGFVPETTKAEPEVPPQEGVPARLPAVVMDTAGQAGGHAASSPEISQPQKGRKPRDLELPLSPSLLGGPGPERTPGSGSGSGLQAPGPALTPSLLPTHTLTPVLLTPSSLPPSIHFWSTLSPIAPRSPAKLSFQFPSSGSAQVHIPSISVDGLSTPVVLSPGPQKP
# Outline: (§1)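 Binding signal is each hexamer's read frequency for a factor divided by its frequency in the tag-only sample. The factors were GST-fused human transcription factors from yeast, captured on glutathione beads, DNA-barcoded and pooled with that sample. Pools were incubated with 200 nmole of a random double-stranded 16-mer DNA library in Tris/NaCl/DTT/glycerol buffer at room temperature for 30 min, then washed, crosslinked with 0.1% formaldehyde, proximity-ligated with BsaI/T4 ligase (1 h, 37 °C), PCR-amplified and sequenced on an Illumina NextSeq500.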
# [2] = target: T2, GABPA (Homo sapiens, UniProt Q06546 1-454)
# T2 sequence: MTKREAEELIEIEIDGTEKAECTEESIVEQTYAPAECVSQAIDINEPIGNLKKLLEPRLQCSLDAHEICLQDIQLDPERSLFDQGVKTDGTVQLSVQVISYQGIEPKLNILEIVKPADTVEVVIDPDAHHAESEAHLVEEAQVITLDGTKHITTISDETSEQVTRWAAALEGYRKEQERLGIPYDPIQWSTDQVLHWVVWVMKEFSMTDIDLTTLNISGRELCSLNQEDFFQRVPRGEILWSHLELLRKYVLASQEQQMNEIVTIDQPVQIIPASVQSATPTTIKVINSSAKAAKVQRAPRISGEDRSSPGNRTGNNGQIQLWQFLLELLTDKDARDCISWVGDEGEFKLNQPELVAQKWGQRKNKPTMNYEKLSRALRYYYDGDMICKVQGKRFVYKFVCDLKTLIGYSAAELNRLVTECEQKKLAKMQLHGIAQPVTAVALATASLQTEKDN
# Outline: as §1
# [3] = target: T3, ERG (Homo sapiens, UniProt P11308 1-479)
# T3 sequence: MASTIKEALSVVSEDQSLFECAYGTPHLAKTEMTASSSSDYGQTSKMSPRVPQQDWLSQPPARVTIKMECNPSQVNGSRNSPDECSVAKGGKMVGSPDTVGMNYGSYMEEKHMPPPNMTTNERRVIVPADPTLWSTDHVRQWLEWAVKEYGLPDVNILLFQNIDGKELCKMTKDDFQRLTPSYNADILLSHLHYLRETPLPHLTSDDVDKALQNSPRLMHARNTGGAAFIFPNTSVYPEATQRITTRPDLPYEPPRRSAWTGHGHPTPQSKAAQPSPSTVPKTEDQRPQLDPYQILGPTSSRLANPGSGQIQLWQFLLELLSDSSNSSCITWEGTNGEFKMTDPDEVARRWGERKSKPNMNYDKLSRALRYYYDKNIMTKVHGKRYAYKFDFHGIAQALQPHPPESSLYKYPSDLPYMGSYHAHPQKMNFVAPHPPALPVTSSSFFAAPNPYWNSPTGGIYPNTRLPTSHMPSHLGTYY
# Outline: as §1
# [4] = target: ELF1 (Homo sapiens, UniProt P32519 1-619)
# Outline: as §1
# [5] = target: T4, EHF (Homo sapiens, UniProt Q9NZC4 1-300)
# T4 sequence: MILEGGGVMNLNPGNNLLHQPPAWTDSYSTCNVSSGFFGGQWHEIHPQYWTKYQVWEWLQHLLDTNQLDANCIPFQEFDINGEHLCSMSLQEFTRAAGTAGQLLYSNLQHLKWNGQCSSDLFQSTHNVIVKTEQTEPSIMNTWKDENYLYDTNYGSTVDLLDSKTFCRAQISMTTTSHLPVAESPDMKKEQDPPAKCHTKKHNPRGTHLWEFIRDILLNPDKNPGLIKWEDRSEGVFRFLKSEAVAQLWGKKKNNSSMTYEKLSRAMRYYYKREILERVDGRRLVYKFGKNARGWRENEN
# Outline: as §1
# [6] = target: SPIB (Homo sapiens, UniProt Q01892 1-262)
# Outline: as §1
# [7] = target: T5, FEV (Homo sapiens, UniProt Q99581 1-238)
# T5 sequence: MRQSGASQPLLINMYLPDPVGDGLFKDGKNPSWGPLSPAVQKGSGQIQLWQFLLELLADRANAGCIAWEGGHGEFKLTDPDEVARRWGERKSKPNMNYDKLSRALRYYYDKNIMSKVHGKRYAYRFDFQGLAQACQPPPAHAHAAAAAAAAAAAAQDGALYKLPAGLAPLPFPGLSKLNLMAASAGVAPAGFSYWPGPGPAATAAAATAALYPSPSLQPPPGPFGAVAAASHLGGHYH
# Outline: as §1
# [8] = target: ETV5 (Homo sapiens, UniProt P41161 1-510)
# Outline: as §1
# [9] = target: ELF4 (Homo sapiens, UniProt Q99607 1-663)
# Outline: as §1
# [10] = target: T6, ETV2 (Homo sapiens, UniProt O00321 1-342)
# T6 sequence: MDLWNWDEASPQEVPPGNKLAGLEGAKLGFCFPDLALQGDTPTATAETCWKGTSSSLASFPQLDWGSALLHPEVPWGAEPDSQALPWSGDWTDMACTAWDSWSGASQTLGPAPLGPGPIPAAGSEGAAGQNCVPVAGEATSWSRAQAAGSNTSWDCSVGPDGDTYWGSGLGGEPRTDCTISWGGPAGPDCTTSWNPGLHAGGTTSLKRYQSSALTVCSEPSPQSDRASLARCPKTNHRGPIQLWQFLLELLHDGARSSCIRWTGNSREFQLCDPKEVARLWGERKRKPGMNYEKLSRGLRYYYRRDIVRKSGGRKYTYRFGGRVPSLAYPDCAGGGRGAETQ
# Outline: as §1
# [11] = target: T7, ELF3 (Homo sapiens, UniProt P78545 1-371)
# T7 sequence: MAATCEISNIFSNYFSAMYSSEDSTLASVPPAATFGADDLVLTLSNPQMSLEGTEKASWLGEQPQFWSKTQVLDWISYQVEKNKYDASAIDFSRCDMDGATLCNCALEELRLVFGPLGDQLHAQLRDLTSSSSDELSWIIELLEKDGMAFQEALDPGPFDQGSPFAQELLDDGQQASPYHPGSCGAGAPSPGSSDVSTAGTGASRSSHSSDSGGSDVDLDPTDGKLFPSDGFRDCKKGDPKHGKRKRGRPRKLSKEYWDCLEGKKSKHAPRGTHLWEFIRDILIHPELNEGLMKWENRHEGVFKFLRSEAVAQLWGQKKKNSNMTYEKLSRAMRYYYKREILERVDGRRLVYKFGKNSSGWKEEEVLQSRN
# Outline: as §1
# [12] = target: ETV1 (Homo sapiens, UniProt P50549 1-477)
# Outline: as §1
# [13] = target: T8, ERF (Homo sapiens, UniProt P50548 1-548)
# T8 sequence: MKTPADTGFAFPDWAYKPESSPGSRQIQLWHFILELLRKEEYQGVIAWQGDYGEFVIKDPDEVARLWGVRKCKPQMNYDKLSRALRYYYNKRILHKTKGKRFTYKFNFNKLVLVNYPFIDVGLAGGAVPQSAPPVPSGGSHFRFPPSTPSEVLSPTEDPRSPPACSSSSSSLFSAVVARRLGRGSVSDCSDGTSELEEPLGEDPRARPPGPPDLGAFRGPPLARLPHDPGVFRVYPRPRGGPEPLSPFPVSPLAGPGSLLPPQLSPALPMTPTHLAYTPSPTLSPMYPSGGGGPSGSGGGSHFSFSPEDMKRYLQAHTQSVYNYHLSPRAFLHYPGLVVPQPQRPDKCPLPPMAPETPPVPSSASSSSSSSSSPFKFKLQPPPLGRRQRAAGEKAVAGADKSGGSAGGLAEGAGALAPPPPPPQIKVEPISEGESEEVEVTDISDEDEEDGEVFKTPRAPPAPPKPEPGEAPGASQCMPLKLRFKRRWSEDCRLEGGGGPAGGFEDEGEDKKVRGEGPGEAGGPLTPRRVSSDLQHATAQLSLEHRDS
# Outline: as §1
# [14] = target: T9, ETV3L (Homo sapiens, UniProt Q6ZN32 1-361)
# T9 sequence: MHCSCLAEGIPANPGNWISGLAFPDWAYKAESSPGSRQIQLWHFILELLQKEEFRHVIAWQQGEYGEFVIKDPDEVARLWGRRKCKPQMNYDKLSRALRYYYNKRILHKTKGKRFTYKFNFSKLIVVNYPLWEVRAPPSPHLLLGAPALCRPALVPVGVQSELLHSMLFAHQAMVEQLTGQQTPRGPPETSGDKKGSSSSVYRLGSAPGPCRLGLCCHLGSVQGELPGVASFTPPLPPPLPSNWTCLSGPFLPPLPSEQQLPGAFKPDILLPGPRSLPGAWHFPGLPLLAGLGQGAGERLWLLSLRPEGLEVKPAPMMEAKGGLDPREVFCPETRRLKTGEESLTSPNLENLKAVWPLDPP
# Outline: as §1
# [15] = target: T10, ETS2 (Homo sapiens, UniProt P15036 1-469)
# T10 sequence: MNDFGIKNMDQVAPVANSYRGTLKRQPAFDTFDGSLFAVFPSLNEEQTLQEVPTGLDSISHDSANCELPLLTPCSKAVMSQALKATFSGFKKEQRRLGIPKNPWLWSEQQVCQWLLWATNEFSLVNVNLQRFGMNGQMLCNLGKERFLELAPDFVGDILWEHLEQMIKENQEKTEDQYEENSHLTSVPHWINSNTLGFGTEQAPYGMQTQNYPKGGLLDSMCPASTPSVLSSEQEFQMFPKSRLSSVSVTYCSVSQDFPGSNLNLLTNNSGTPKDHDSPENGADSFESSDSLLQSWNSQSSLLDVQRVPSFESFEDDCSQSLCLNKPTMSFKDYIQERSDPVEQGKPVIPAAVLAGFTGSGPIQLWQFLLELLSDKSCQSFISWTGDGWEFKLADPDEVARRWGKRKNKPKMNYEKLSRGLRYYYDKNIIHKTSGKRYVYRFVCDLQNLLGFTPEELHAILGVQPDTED
# Outline: as §1
# [16] = target: T11, SPDEF (Homo sapiens, UniProt O95238 1-335)
# T11 sequence: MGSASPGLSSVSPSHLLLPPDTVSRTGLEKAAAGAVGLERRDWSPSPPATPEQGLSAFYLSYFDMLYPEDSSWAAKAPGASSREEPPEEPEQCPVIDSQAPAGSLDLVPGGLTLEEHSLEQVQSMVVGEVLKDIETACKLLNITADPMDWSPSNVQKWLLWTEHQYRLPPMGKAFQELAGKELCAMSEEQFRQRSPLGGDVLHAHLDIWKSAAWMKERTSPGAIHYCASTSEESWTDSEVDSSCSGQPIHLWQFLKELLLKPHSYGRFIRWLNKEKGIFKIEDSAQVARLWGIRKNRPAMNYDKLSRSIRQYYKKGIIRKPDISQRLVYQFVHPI
# Outline: as §1
# [17] = target: T12, ETV7 (Homo sapiens, UniProt Q9Y603 1-341)
# T12 sequence: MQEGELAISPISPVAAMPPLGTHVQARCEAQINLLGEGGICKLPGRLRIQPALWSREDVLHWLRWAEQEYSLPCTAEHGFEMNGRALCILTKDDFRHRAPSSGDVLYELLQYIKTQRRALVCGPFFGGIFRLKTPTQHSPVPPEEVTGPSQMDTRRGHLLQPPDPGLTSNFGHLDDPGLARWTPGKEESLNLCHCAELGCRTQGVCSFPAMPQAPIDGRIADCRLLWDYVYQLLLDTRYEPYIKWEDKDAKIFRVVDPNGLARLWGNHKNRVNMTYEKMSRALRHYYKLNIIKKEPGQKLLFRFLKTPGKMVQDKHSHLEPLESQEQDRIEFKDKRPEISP
# Outline: as §1
# [18] = target: T13, ETV3 (Homo sapiens, UniProt P41162-2 1-143)
# T13 sequence: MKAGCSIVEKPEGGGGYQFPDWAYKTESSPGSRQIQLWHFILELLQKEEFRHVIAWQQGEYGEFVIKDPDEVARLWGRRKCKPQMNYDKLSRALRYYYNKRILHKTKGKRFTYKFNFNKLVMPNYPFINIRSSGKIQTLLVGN
# Outline: as §1
# [19] = target: ETV6 (Homo sapiens, UniProt P41212 1-452)
# Outline: as §1
# Chain of ETV6 (P41212 whole entry): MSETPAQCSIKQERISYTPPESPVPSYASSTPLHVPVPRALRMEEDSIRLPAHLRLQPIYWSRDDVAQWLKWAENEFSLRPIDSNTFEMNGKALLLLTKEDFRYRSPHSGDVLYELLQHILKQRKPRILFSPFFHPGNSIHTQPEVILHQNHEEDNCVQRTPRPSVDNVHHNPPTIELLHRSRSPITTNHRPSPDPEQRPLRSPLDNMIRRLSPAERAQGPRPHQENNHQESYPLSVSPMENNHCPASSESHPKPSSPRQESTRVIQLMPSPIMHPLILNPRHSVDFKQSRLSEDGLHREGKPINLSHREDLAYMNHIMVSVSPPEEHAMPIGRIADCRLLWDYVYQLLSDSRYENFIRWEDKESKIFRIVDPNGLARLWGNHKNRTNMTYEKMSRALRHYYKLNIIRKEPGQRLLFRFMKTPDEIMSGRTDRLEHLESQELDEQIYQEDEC
# Chain of ELF4 (Q99607 whole entry): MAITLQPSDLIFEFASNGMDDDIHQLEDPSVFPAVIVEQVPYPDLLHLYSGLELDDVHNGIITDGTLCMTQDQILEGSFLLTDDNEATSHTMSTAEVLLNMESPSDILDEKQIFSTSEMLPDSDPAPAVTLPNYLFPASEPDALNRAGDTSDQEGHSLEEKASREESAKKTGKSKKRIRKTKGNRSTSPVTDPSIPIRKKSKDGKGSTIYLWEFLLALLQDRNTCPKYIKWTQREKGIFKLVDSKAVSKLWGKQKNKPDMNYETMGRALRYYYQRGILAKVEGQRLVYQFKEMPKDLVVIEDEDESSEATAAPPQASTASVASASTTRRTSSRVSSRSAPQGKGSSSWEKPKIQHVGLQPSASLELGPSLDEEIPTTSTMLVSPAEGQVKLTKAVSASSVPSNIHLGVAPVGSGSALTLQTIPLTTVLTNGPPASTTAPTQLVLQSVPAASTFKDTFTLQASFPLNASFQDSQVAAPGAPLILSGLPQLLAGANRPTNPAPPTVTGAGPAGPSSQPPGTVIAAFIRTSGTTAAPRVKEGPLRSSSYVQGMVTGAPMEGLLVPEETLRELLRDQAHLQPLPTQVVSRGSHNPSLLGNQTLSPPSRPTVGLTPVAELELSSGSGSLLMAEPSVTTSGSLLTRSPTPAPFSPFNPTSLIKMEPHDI
# Chain of ELF1 (P32519 whole entry): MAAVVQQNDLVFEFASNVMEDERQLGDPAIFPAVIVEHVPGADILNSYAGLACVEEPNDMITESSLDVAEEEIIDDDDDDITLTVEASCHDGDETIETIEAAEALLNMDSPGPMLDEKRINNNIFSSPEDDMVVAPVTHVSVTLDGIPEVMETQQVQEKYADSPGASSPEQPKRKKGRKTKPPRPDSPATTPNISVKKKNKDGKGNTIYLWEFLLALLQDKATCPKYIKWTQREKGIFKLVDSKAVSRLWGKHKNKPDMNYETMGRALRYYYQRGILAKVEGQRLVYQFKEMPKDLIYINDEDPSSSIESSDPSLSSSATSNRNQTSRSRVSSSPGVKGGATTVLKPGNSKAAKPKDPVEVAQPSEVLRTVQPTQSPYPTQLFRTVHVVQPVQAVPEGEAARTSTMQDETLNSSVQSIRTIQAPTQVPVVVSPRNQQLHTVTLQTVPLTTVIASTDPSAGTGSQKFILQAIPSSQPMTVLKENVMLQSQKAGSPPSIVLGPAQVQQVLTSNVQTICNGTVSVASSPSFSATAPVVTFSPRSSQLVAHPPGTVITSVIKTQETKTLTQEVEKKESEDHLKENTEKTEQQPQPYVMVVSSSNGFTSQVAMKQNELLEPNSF
# Chain of SPIB (Q01892 whole entry): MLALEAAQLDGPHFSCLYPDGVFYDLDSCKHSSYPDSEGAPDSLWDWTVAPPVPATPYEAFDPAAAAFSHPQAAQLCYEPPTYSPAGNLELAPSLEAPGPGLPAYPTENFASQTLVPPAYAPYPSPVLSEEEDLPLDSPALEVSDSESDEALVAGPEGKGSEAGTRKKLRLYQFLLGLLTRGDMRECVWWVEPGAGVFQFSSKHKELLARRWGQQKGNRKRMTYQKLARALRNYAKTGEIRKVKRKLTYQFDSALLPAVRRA
# Chain of ETV1 (P50549 whole entry): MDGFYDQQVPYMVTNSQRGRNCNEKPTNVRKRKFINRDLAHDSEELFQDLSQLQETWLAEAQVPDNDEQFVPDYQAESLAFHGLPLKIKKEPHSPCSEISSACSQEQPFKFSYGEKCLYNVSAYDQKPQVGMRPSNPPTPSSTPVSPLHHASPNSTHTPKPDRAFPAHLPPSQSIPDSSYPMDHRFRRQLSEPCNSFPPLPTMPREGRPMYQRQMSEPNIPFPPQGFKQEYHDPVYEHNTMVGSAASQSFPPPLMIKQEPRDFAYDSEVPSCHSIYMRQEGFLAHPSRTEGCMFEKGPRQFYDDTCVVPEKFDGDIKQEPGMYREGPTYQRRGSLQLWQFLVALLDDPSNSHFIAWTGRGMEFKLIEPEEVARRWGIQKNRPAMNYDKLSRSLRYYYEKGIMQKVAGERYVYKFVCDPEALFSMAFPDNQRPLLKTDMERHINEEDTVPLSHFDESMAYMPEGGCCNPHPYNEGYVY
# Chain of ETV5 (P41161 whole entry): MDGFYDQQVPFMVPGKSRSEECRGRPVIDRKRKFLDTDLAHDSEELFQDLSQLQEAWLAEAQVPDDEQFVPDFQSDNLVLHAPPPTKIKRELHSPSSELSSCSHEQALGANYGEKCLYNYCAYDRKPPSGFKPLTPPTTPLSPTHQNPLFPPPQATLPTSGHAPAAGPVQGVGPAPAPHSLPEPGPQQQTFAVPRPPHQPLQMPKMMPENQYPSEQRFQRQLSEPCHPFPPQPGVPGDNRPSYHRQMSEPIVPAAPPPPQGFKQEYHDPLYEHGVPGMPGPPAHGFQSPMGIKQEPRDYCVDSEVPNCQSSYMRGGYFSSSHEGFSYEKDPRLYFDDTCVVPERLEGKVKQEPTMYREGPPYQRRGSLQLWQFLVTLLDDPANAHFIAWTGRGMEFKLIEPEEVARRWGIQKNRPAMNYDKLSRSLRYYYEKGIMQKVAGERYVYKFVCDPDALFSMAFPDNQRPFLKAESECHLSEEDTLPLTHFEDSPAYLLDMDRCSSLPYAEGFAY
sequence,measurement,setting,value
AGTGCA,binding signal,[1],"1.1 fold enrichment (6-mer frequency, TF over GST control)"
same,binding signal,[2],"1.1 fold enrichment (6-mer frequency, TF over GST control)"
same,binding signal,[3],"1.07 fold enrichment (6-mer frequency, TF over GST control)"
same,binding signal,[4],"1.07 fold enrichment (6-mer frequency, TF over GST control)"
same,binding signal,[5],"1.09 fold enrichment (6-mer frequency, TF over GST control)"
same,binding signal,[6],"1.08 fold enrichment (6-mer frequency, TF over GST control)"
same,binding signal,[7],"1.15 fold enrichment (6-mer frequency, TF over GST control)"
same,binding signal,[8],"1.14 fold enrichment (6-mer frequency, TF over GST control)"
same,binding signal,[9],"1.03 fold enrichment (6-mer frequency, TF over GST control)"
same,binding signal,[10],"1.04 fold enrichment (6-mer frequency, TF over GST control)"
same,binding signal,[11],"1.16 fold enrichment (6-mer frequency, TF over GST control)"
same,binding signal,[12],"1.11 fold enrichment (6-mer frequency, TF over GST control)"
same,binding signal,[13],"1.12 fold enrichment (6-mer frequency, TF over GST control)"
same,binding signal,[14],"1.03 fold enrichment (6-mer frequency, TF over GST control)"
same,binding signal,[15],"1.08 fold enrichment (6-mer frequency, TF over GST control)"
same,binding signal,[16],"1.07 fold enrichment (6-mer frequency, TF over GST control)"
same,binding signal,[17],"1.18 fold enrichment (6-mer frequency, TF over GST control)"
same,binding signal,[18],"1.05 fold enrichment (6-mer frequency, TF over GST control)"
same,binding signal,[19],"1.16 fold enrichment (6-mer frequency, TF over GST control)"
